This passage reports Potency and outcome results from PubChem BioAssay (NCATS).

Test [1] deals with Luciferin 4-monooxygenase (Photinus pyralis) (UniProt P08659). Nature of the test: Biochemical firefly luciferase enzyme assay for NPC (AID 624030).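 Note: purified P. pyralis luciferase at 10 nM with luciferin and ATP substrate; nearly all actives have a fitted effect of over 70% in size.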 The settings on record: purified P. pyralis luciferase, luminescence, 5 min; series mostly up to 58.6 µM. Put shortly:
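Purified P. pyralis luciferase at 10 nM in 50 mM Tris Acetate (final), luminescence read within 5 minutes of enzyme addition to compounds. Activity normalised to PTC124 versus DMSO; concentration-response curves classed by r2, magnitude and activity.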

A further test has as its system 3D7. Nature of the test: qHTS profiling for inhibitors of Plasmodium falciparum proliferation (AID 504749). Note: nearly all actives have a fitted effect of over 60% in size. Note: potency is the fitted concentration of half-maximal effect. The settings on record: P. falciparum in erythrocytes, SYBR Green DNA, 72 h; series mostly up to 28.7 µM. Put shortly:
(§1)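 SYBR Green fluorescence (ex 485 nm, em 535 nm) reports parasite DNA after 72 h compound exposure of infected red cells at 0.3% parasitemia, 2.5% hematocrit; signal normalized to 0.29 uM artemisinin and vehicle wells.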
On the technique in general: In qHTS, concentration-response curves come from the screen itself.

The subject of a further test is 7G8. Described as above. To be noted: P. falciparum in erythrocytes, SYBR Green DNA, 72 h; series mostly up to 28.7 µM. Put shortly: as §1
For another test, the system named is CP201. The test is described as above. To be noted: P. falciparum in erythrocytes, SYBR Green DNA, 72 h; series mostly up to 28.7 µM. Put shortly: as §1
The test system of a further test is CP215. The test is described as above. To be noted: P. falciparum in erythrocytes, SYBR Green DNA, 72 h; series mostly up to 28.7 µM. A digest of the protocol: as §1
The next test concerns CP237. Described as above. The settings on record: P. falciparum in erythrocytes, SYBR Green DNA, 72 h; series mostly up to 28.7 µM. Put shortly:
as §1

A further test concerns CP262. The test is described as above. To be noted: P. falciparum in erythrocytes, SYBR Green DNA, 72 h; series mostly up to 28.7 µM. Put shortly:
as §1

Another test relates to CP266. The test is described as above. The settings on record: P. falciparum in erythrocytes, SYBR Green DNA, 72 h; series mostly up to 28.7 µM. A digest of the protocol: as §1
The subject of a further test is CP291. The test is described as above. The settings on record: P. falciparum in erythrocytes, SYBR Green DNA, 72 h; series mostly up to 28.7 µM. Put shortly:
as §1

Another test deals with CP315. The description is as above. To be noted: P. falciparum in erythrocytes, SYBR Green DNA, 72 h; series mostly up to 28.7 µM. A digest of the protocol:
as §1

Another test concerns CP325. Described as above. The settings on record: P. falciparum in erythrocytes, SYBR Green DNA, 72 h; series mostly up to 28.7 µM. Put shortly: as §1
A further test concerns DFO2036. The description is as above. To be noted: P. falciparum in erythrocytes, SYBR Green DNA, 72 h; series mostly up to 28.7 µM. A digest of the protocol: as §1
Another test deals with Dd2. The description is as above. The settings on record: P. falciparum in erythrocytes, SYBR Green DNA, 72 h; series mostly up to 28.7 µM. A digest of the protocol: as §1
A further test concerns FAB9. The description is as above. To be noted: P. falciparum in erythrocytes, SYBR Green DNA, 72 h; series mostly up to 28.7 µM. Put shortly:
as §1

A further test concerns HB3. Described as above. The settings on record: P. falciparum in erythrocytes, SYBR Green DNA, 72 h; series mostly up to 28.7 µM. A digest of the protocol: as §1
The next test deals with ICS. The description is as above. The settings on record: P. falciparum in erythrocytes, SYBR Green DNA, 72 h; series mostly up to 28.7 µM. Put shortly:
as §1

For the next test, the system named is JCK. Described as above. The settings on record: P. falciparum in erythrocytes, SYBR Green DNA, 72 h; series mostly up to 28.7 µM. Put shortly: as §1
The test system of the next test is P94_40. The description is as above. The settings on record: P. falciparum in erythrocytes, SYBR Green DNA, 72 h; series mostly up to 28.7 µM. Put shortly:
as §1

In a further test the test system is TAB165. The test is described as above. The settings on record: P. falciparum in erythrocytes, SYBR Green DNA, 72 h; series mostly up to 28.7 µM. A digest of the protocol:
as §1

Test [2] is described as follows: NCATS anti-infectives library activity on HEK293 viability as a counter-qHTS vs the C. elegans viability qHTS (AID 1745854). To be noted: HEK293 viability counter-screen; series mostly up to 41.8 µM. A digest of the protocol:
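CellTiter-Glo luminescence, read on a CCD imager, scored viability of HEK293 cells after 24 hr compound exposure at 37C. Library tested in several concentrations, 1:5 steps, up to 41.7 uM; digitonin served as control.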

Structures are written as SMILES. Inconclusive results are not listed. Activity calls are given as the source filed them. Calls come from the whole dose curve; as a rule, active = well fitted curve in the direction sought with a large enough effect; inconclusive = small, poorly fitted or top-dose-only effect, or another doubt; inactive = no such curve, though single readings can be large; an effect the other way counts as inactive or inconclusive.

Chain of Luciferin 4-monooxygenase (Photinus pyralis) (P08659 whole entry, looked up): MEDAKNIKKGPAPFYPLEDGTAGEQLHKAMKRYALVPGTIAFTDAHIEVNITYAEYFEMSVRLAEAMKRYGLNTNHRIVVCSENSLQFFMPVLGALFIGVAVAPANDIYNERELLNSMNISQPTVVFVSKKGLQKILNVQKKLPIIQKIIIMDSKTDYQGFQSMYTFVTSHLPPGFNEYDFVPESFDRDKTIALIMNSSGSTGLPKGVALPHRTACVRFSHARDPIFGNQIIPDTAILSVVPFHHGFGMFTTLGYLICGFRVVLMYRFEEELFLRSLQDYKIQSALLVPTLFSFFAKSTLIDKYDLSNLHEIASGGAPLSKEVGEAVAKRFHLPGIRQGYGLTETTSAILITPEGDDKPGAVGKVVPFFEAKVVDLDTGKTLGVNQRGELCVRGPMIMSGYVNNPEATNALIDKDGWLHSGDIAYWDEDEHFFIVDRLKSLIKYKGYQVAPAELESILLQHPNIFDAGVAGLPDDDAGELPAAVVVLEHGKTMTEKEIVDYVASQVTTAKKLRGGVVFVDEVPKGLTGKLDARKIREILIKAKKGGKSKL

Regarding `COC(=O)[C@@H]1[C@@H]2C[C@H]3c4[nH]c5ccccc5c4CCN3C[C@@H]2CC[C@@H]1O`, the Potency result (in test [1]; in the test with 3D7; in the test on 7G8; with CP201; in the test with CP215; in the test with CP237) was “inactive” each time. For the same compound, the Potency result with CP262, in the test on CP266, in the test on CP291, with CP315, in the test on CP325 and in the test with DFO2036 was “inactive” in each case. Besides, the Potency result in the test with Dd2, in the test on FAB9, in the test with HB3, in the test with ICS, in the test with JCK and with P94_40 was “inactive” in each case. Also, in the test with TAB165, the Potency entry was “inactive”.
For the compound `O=C1CCc2c(ccc3ccccc23)O1`, the compound was classed as inactive in test [2].
`OCCOCCN1CCN(Cc2cccc(Oc3ccccc3)c2)CC1`: the compound was classed as inactive in test [2].
Same read-out and setting: to `COc1cc(CNC(=O)CCCC/C=C\C(C)C)ccc1O` belongs “inactive”.
For the compound `C[C@@H](C(=O)O)c1ccc(-c2ccccc2)c(F)c1`, the Potency entry (in test [1]; in the test with 3D7; with 7G8; in the test on CP201; in the test with CP215; in the test on CP237) was “inactive” in each case. For the same compound, the Potency entry with CP262, with CP266, with CP291, in the test with CP315, with CP325 and in the test with DFO2036 was “inactive” each time. Moreover, the Potency entry in the test with Dd2, in the test with FAB9, in the test on HB3, with ICS, with JCK and in the test on P94_40 was “inactive” each time. For the same compound, in the test on TAB165, the Potency entry was “inactive”.
For the compound `CCOC(=O)C(CCc1ccccc1)NC1CCc2ccccc2N(CC(=O)O)C1=O` (stereo not drawn), the Potency entry (in [1]; in the test with 3D7; in the test on CP201; with CP215; in the test on CP262; in the test with CP266) was “inactive” throughout. The Potency result in the test with CP315, in the test with CP325, with FAB9, in the test on HB3, with JCK and in the test with P94_40 was “inactive” throughout. The Potency in the test on 7G8 is 7.94 µM (active); with CP237, 10 µM (active); in the test with Dd2, 11.2 µM (active); in the test on ICS, 6.31 µM (active); with TAB165, 11.2 µM (active).
